Assay results published in PubChem BioAssay (NCATS).
Results filed as inconclusive are left out. Active and inactive are the calls of the source. Unless noted, calls follow the shape of the dose curve; as a rule, active = well fitted curve in the direction sought with a large enough effect; inconclusive = small, poorly fitted or top-dose-only effect, or another doubt; inactive = no such curve, though single readings can be large; an effect the other way counts as inactive or inconclusive.

What was measured:
[1] = AP1 Signaling Pathway (AID 357; active = well fitted curve in either direction with a large enough effect, not every such curve was filed as active; also: % is scaled to controls: 0 for no effect and ±100 for the full control effect); settings: ME-180 AP-1-bla reporter, EGF-induced, beta-lactamase ratio, 5 h; at 17.2 µM (top of the series) unless noted
In short: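 ME-180 cells with beta-lactamase reporter under AP-1 response element, stimulated with EC50 EGF; compounds tested in titration series, 5 h at 37 °C. CCF4 substrate added 2.5 h at room temperature; 460/530 nm emission ratio gave %activity and AC50.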

[2] = NFAT Signaling Pathway (AID 444; active = well fitted curve in either direction with a large enough effect, not every such curve was filed as active;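 also: carbachol stimulus at about its EC50 of 1 µM final; % is scaled to controls: 0 for no effect and ±100 for the full control effect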); settings: Jurkat NFAT-bla M1, carbachol, beta-lactamase ratio, 5 h; at 17.2 µM (top of the series) unless noted
In short: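 Jurkat cells carrying an NFAT-driven β-lactamase reporter and co-transfected muscarinic M1 receptor were treated with compound plus carbachol (1 uM final, an EC50 level) for 5 h at 37 °C. CCF4 loading followed for 1 h at RT; 460/530 nm ratio gave %activity.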

[3] = Stat Signaling Pathway (AID 446; active = well fitted curve in either direction with a large enough effect, not every such curve was filed as active;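 also: ME-180 cervical cancer cells given 40 pM IL-6 alongside compound; SIE-controlled beta-lactamase reporter measured as 460/530 nm FRET emission ratio; % is scaled to controls: 0 for no effect and ±100 for the full control effect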)
In short: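 Screening format detects activators and inhibitors alike: ME-180 SIE-bla cells stimulated at 40 pM IL-6 for 5 hrs with compound, then dual-emission beta-lactamase read at 405 nm excitation.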

[4] = target: Glucocorticoid receptor (Homo sapiens) (UniProt P04150); test: GR-GFP Redistribution (AID 450;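 active = compounds whose dose series gives a full or clear partial fitted curve of increased nuclear translocation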; also: potency is read from the fitted curve at half-maximal effect); settings: U2OS GR-GFP nuclear translocation, laser cytometry, 2 h
[5] = target: Cytochrome P450 1A2 (Homo sapiens) (UniProt P05177); test: p450-cyp1a2 (AID 410; calls by dose curve; also: potency is read from the fitted curve at half-maximal effect;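 as to activity change, negative = inhibition: -100% = full effect of reference inhibitor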)
In short: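 Inhibition was calculated relative to 57 uM furafylline (full inhibition). The reaction used human CYP1A2 at 20nM with Luciferin-ME at its Km, 100uM, driven by an NADPH-regenerating system for 60 min at room temperature.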

[6] = target: Glucocorticoid receptor (Homo sapiens) (UniProt P04150); test: GR-EFC Redistribution (AID 451; calls by dose curve; also: potency is read from the fitted curve at half-maximal effect); settings: CHO-K1 GR-EFC translocation, beta-gal luminescence, 2 h
In short: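 CHO-K1 cells stably expressing nuclear-localized β-gal enzyme acceptor and GR fused C-terminally to the enzyme donor fragment; ligand-driven nuclear translocation restores β-gal by complementation. Compounds titrated up to 46 uM final, 2 h at 37 °C; luminescence read.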

[7] = target: 3',5'-cyclic-AMP phosphodiesterase 4B (Homo sapiens) (UniProt Q07343); test: qHTS Assay for Inhibitors of PDE-IV (AID 607; active = well fitted activation curve with a large enough effect in the main read-out, with a control signal flat, not every such curve was filed as active; also: % of control where 0% means no effect)
In short: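 The readout is membrane depolarisation from a cAMP-sensing CNG channel, detected with a potential dye at ex 535/em 590. Cells were HEK293-derived (endogenous PDE-IV) at 1000 cells/well, titrated up to 22.9 uM final.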

[8] = target: Muscarinic acetylcholine receptor M1 (Rattus norvegicus) (UniProt P08482); test: qHTS Assay for Antagonists of Acetylcholine Muscarinic M1 Receptor: Measurement of IP-One Response (AID 944); also: nearly all actives have a fitted effect of over 75% in size; also: potency is read from the fitted curve at half-maximal effect
In short: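 Steps: plate transfected CHO-M1 cells overnight; add test compound, 10 min; add carbachol (200 nM, EC80) in stimulation buffer with LiCl; incubate 30 min; add labelled IP1 tracer and anti-IP1 antibody in lysis buffer; read HTRF after 10 min.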

[9] = target: Pyruvate kinase (Leishmania mexicana) (UniProt Q27686); test: qHTS Validation Assay for Inhibitors of Leishmania Mexicana Pyruvate Kinase (AID 945);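 also: 0% = DMSO only neutral control wells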
In short: (§1)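 LmPYK E451W 0.2 nM; 0.5 mM PEP, 0.1 mM ADP, 7 mM MgCl2, 50 mM KCl, imidazole pH 7.2, 0.01% Tween 20, 0.05% BSA; 1 h RT; PKLight luminescence; DMSO-normalized.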

[10] = target: Pyruvate kinase PKM (Homo sapiens) (UniProt P14618); test: qHTS Assay for Activators of Human Muscle Pyruvate Kinase (AID 954; active = well fitted curve in the direction sought with a large enough effect, not every such curve was filed as active;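 also: 0% = uninhibited enzyme and -100% = no enzyme or full thiadiazolimine inhibition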)
In short: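 Reaction: 0.1 nM purified PKM2 with 0.5 mM phosphoenolpyruvate and 0.1 mM ADP, room temperature, 1 h. Readout: luciferase-based ATP luminescence after stop reagent. Activators judged against a 0.3 nM enzyme column.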

[11] = target: Alpha-galactosidase (Coffea arabica) (UniProt Q42656); test: Counterscreen for Glucocerebrosidase Inhibitors: qHTS Assay for Coffee Bean alpha-Galactosidase at pH 4.5 (AID 957);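 also: plate controls were enzyme alone for no effect and no enzyme for full effect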
In short: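 AC50 values derive from Hill-equation modeling of concentration-response data, normalized to no-enzyme and full-activity controls. The pH 4.5 citrate assay used 2 nM coffee bean enzyme and 80 uM fluorogenic substrate for 20 min.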

[12] = target: Alpha-galactosidase A (Homo sapiens) (UniProt P06280); test: Counterscreen for Glucocerebrosidase Inhibitors: qHTS Assay for Human alpha-Galactosidase at pH 4.5 (AID 992); also: 0% is about no effect
In short: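 Concentration-response curves (0.7 nM to 77 uM final) were modeled with the Hill equation to give AC50. Reactions: 2 nM enzyme, 80 uM fluorogenic alpha-galactoside, pH 4.5 citric acid buffer, 20 min, room temperature.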

[13] = target: alpha-glucosidase (Oryza sativa, rice) (UniProt Q653V4); test: Counterscreen for Glucocerebrosidase Inhibitors: qHTS Assay for Rice alpha-Glucosidase at pH 5.0 (AID 997);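 also: 0% = full activity with enzyme and -100% = basal without enzyme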
In short: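 Rice alpha-glucosidase (4 nM final) with 400 uM 4-methylumbelliferyl-alpha-D-glucopyranoside in citrate buffer pH 5.0, 20 min at room temperature, stopped at pH 10; fluorescence 365/440 nm, compounds 0.7 nM–77 uM, AC50 from Hill fits.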

[14] = target: Alpha-galactosidase (Coffea arabica) (UniProt Q42656); test: Counterscreen for Glucocerebrosidase Inhibitors: qHTS Assay for Coffee Bean alpha-Galactosidase at pH 5.9 (AID 998);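 also: plate controls were uninhibited enzyme for no effect and no-enzyme basal signal for full effect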
In short: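 Green coffee bean enzyme (2 nM final) was incubated with compounds (0.7 nM–77 uM) and 4-methylumbelliferyl alpha-D-galactopyranoside (80 uM) in citrate buffer pH 5.9, 20 min at room temperature. High-pH stop; fluorescence 365/440 nm; AC50 from Hill fits.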

[15] = target: Mitogen-activated protein kinase 10 (Mus musculus) (UniProt Q61831); test: JNK3 AlphaScreen Assay (AID 530; active = well fitted curve in either direction with a large enough effect, not every such curve was filed as active;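 also: kinase came from lysate of stimulated human HepG2 cells; signal reports phosphorylation of biotinylated GST-cJun 1-79 at Ser73 with 10 µM ATP; % is scaled to controls: 0 for no effect and ±100 for the full control effect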)
In short: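 JNK3 came from HepG2 lysates pre-activated with IL-1beta and TNF-alpha and phosphorylated biotinylated GST-cJun (1-79) at 10 uM ATP, pH 7.6, room temperature. Compounds were titrated. AlphaScreen signal used anti-phospho-cJun (Ser73) antibody.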

[16] = target: Guanine nucleotide-binding protein G(i) subunit alpha-1 (Homo sapiens) (UniProt P63096); test: qHTS Assay for Inhibitors of RGS12 GoLoco Motif Activity (Green Fluorophore) (AID 879); also: potency is read from the fitted curve at half-maximal effect
In short: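 Fluorescence polarization assay: 50 nM Gαi1 with 10 nM FITC-labeled RGS12 GoLoco peptide in 10 mM Tris pH 7.5, 150 mM NaCl, 0.1 mM GDP, 0.05% NP40, 10 min at room temperature with compound.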

[17] = target: Cytochrome P450 3A4 (Homo sapiens) (UniProt P08684); test: qHTS Assay for Activators of Cytochrome P450 3A4 (AID 885); also: nearly all actives have a fitted effect of over 65% in size
In short: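 Steps: enzyme/substrate mix dispensed; compound added, 10 min RT; NADPH regeneration solution added, 60 min RT; luciferin detection buffer stops reaction; 20 min later luminescence measured.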

[18] = target: Muscarinic acetylcholine receptor M1 (Rattus norvegicus) (UniProt P08482); test: qHTS Assay for Antagonists of Acetylcholine Muscarinic M1 Receptor: Kinetic Measurement of Intracellular Calcium Response (AID 943); also: potency is read from the fitted curve at half-maximal effect; nearly all actives have a fitted effect of over 75% in size
In short: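 Intracellular calcium flux, recorded with Fluo-4 in a kinetic plate reader, served as signal; the response to carbachol at EC80 (100 nM final) was taken as maximal over minimal fluorescence after a 10 min compound pre-incubation in rat M1-CHO cells.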

[19] = target: Pyruvate kinase PKM (Homo sapiens) (UniProt P14618); test: qHTS Assay for Inhibitors of Human Muscle Pyruvate Kinase (AID 958)
In short: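 Screening used highly purified human pyruvate kinase M2 under submaximal activity, with PEP at its Km and ADP below Km. After an hour at room temperature, ATP was read by luciferase luminescence.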

[20] = target: Pyruvate kinase (Leishmania mexicana) (UniProt Q27686); test: qHTS Validation Assay for Activators of Leishmania Mexicana Pyruvate Kinase (AID 959)
In short: as §1

[21] = target: Cytochrome P450 2C9 (Homo sapiens) (UniProt P11712); test: qHTS Assay for Inhibitors and Substrates of Cytochrome P450 2C9 (AID 883); also: % is scaled to controls: 0 for no effect and ±100 for the full control effect; nearly all actives have a fitted effect of over 60% in size
In short: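 A luminogenic readout tracked human CYP2C9 (10nM) converting deoxyluciferin (100uM, at KM) in 25mM KPO4 during 60 min at 37C with regenerated NADPH. Values normalized to 57uM sulphaphenazole as complete inhibition.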

[22] = target: Cytochrome P450 2C19 (Homo sapiens) (UniProt P33261); test: qHTS Assay for Inhibitors and Substrates of Cytochrome P450 2C19 (AID 899); also: % is scaled to controls: 0 for no effect and ±100 for the full control effect; nearly all actives have a fitted effect of over 60% in size
In short: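 NADPH-dependent conversion of Luciferin-H EGE (10uM, at KM) by 5nM enzyme in 50mM KPO4, 60 min at 37C following 10 min compound preincubation. Stopped with luciferin detection buffer; luminescence read after 20 min.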

3',5'-cyclic-AMP phosphodiesterase 4B (Homo sapiens), sequence (Q07343 whole entry, looked up): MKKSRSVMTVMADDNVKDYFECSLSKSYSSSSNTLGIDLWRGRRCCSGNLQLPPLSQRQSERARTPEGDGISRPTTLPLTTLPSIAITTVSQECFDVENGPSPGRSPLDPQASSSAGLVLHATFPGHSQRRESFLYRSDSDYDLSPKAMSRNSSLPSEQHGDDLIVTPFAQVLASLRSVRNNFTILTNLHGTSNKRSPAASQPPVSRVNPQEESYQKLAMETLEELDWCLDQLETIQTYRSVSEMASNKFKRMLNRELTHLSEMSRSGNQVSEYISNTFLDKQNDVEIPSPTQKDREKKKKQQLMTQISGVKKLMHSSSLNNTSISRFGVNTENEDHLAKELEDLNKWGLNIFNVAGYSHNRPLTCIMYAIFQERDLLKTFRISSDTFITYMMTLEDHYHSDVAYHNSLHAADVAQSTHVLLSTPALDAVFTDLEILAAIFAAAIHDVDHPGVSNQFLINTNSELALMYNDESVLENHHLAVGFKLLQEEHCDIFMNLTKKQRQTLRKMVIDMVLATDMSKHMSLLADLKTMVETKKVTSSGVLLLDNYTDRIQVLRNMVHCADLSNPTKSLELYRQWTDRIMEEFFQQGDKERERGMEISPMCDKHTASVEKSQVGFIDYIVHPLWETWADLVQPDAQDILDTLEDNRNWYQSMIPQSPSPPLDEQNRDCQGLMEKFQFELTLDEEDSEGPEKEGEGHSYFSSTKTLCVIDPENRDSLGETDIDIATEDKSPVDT
Alpha-galactosidase A (Homo sapiens), sequence (P06280 whole entry, looked up): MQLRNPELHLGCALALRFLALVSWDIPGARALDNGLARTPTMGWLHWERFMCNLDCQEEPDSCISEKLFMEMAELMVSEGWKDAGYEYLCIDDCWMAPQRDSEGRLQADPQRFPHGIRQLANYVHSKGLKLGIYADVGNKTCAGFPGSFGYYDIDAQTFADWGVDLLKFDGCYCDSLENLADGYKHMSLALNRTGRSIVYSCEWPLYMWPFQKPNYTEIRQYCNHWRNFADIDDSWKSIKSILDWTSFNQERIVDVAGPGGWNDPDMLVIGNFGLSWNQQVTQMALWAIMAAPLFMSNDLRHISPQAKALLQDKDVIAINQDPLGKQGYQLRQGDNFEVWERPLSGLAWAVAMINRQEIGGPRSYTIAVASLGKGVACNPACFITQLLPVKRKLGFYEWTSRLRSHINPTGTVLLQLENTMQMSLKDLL
Muscarinic acetylcholine receptor M1 (Rattus norvegicus), sequence (P08482 whole entry, looked up): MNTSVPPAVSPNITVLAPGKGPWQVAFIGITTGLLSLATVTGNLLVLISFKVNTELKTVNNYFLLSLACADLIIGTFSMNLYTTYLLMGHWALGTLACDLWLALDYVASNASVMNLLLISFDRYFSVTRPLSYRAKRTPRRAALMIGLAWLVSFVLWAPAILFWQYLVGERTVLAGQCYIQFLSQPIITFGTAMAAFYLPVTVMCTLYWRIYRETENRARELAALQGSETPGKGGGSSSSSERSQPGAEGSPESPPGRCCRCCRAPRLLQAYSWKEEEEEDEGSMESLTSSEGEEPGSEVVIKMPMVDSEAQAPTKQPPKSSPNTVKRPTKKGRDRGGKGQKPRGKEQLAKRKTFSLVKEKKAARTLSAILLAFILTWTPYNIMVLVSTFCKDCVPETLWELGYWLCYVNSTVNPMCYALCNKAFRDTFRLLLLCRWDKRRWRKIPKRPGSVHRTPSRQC
Glucocorticoid receptor (Homo sapiens), sequence (P04150 whole entry, looked up, the tested form may be a part): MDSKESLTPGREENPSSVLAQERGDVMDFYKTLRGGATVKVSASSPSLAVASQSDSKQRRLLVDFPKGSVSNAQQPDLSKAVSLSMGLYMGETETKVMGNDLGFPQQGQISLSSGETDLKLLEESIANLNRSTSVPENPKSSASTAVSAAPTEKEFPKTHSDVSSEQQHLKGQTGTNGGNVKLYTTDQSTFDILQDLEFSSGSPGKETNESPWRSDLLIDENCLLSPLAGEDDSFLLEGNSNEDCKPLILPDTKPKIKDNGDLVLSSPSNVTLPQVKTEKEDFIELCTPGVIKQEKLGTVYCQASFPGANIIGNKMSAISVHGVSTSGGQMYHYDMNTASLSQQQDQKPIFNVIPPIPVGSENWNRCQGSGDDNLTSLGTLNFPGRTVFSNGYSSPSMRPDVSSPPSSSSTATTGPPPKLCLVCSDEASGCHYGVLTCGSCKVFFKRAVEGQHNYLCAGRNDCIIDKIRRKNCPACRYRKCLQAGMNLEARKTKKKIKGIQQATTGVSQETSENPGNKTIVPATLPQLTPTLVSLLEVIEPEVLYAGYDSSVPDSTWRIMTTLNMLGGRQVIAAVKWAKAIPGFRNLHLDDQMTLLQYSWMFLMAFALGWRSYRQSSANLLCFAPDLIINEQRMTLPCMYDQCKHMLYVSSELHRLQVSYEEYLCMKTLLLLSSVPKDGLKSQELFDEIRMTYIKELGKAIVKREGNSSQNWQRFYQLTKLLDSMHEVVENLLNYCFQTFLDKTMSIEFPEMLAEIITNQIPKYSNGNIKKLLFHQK
Cytochrome P450 1A2 (Homo sapiens), sequence (P05177 whole entry, looked up): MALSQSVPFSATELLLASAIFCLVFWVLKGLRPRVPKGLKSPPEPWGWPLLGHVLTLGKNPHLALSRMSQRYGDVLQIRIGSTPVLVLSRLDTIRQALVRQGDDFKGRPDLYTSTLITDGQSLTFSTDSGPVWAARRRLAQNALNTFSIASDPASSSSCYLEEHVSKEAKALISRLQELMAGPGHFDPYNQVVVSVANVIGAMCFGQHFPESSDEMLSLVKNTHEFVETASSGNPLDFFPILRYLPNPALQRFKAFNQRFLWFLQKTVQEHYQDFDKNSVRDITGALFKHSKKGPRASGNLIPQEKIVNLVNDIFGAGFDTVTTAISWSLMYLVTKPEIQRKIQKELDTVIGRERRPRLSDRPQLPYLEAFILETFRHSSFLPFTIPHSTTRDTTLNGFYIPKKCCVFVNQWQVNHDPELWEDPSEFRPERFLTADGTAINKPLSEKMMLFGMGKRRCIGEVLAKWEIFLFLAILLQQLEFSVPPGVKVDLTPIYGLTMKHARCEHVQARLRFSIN
Pyruvate kinase (Leishmania mexicana), sequence (Q27686 2-499 E452W): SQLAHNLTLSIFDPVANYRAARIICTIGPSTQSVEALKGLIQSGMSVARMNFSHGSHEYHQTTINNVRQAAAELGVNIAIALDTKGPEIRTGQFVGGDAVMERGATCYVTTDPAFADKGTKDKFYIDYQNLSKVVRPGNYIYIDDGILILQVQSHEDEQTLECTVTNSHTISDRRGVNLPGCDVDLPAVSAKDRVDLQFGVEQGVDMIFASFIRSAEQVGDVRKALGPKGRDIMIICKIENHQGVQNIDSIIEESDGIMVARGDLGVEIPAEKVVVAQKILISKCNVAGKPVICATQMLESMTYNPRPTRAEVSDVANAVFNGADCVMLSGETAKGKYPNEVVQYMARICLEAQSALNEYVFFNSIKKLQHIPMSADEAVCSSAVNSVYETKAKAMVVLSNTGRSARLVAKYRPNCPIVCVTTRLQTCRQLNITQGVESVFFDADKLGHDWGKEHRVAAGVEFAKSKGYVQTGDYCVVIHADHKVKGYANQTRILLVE
Pyruvate kinase PKM (Homo sapiens), sequence (P14618 whole entry, looked up): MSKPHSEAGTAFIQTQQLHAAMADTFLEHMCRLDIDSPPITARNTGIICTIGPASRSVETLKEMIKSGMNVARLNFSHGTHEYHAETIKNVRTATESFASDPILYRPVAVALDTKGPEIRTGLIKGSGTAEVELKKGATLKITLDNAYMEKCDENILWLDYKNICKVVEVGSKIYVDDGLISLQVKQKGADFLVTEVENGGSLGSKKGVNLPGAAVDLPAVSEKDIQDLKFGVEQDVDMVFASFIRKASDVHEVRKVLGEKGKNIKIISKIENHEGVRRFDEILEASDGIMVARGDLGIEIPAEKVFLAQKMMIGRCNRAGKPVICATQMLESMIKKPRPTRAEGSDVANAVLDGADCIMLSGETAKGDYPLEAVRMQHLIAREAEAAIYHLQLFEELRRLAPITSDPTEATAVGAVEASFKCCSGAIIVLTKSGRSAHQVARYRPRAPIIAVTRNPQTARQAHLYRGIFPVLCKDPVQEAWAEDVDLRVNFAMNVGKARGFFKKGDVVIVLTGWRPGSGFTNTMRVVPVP
Alpha-galactosidase (Coffea arabica), sequence (Q42656 whole entry, looked up): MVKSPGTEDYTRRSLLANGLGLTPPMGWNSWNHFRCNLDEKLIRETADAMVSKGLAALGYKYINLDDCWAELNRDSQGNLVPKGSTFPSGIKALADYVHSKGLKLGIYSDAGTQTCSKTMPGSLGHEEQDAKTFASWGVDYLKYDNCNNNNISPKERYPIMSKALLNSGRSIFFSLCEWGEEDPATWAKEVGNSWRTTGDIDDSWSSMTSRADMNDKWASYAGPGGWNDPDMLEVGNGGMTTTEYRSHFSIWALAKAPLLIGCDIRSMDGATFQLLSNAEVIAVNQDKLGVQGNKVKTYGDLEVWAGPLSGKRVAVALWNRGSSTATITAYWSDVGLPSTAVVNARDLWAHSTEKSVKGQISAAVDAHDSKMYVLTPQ
Guanine nucleotide-binding protein G(i) subunit alpha-1 (Homo sapiens), sequence (P63096 whole entry, looked up): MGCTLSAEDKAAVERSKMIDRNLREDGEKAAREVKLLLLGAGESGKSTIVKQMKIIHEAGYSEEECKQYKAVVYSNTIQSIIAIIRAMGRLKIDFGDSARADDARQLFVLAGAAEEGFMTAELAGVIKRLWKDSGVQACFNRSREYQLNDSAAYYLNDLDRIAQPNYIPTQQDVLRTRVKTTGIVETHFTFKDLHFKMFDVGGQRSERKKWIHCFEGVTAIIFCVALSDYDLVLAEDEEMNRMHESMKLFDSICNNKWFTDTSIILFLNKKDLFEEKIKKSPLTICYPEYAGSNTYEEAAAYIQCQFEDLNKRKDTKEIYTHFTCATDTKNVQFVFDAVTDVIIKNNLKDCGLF

CN1CCc2nc(SCC(=O)OC(C)(C)C)c(C#N)cc2C1
inactive: activity change, negative = inhibition [1] -5.69% | activity change, negative = inhibition [2] -15.8% | outcome [3] | Potency [4] > 20.6 µM

CCCN1CCc2cccc3c2[C@@H]1Cc1ccc(O)c(O)c1-3
active: Potency [5] 3.98 µM
inactive: activity change, negative = inhibition [1] 6.42% [at 38 µM] | outcome [3] | Potency [4] > 46 µM | Potency [6] > 46 µM | outcome [7] | Potency [8] | Potency [9] | outcome [10] | outcome [11] | outcome [12] | outcome [13] | outcome [14]

O=C1c2ccccc2C(=O)N1Cc1nc2ccccc2c(=O)n1-c1cccnc1
inactive: activity change, negative = inhibition [1] 24% | activity change, negative = inhibition [2] -3.03% | outcome [3] | Potency [4] > 20.6 µM

NC(N)=Nc1ccc2[nH]c3c(c2c1)C[C@]1(O)[C@@H]2Cc4ccc(O)c5c4[C@]1(CCN2CC1CC1)[C@H]3O5
active: Potency [16] 25.1 µM | Potency [18] 3.55 µM | Potency [8] 7.94 µM | Potency [19] 10 µM
inactive: activity change, negative = inhibition [1] -18.3% [at 38 µM] | Potency [5] | outcome [3] | Potency [4] > 46 µM | Potency [6] > 46 µM | outcome [15] | outcome [7] | Potency [17] | outcome [10] | outcome [11] | outcome [20] | outcome [12] | outcome [13] | outcome [14]

CC(C)(C)NC[C@H](O)c1ccccc1Cl
inactive: activity change, negative = inhibition [1] -8.82% [at 38 µM] | Potency [5] | activity change, negative = inhibition [2] -15.3% [at 38 µM] | outcome [3] | Potency [4] > 46 µM | Potency [6] > 46 µM | outcome [7] | Potency [16] | Potency [9] | outcome [10] | outcome [11] | outcome [12] | outcome [13] | outcome [14]

C=C(C)[C@@H]1CN[C@H](C(=O)O)[C@H]1CC(=O)O
inactive: activity change, negative = inhibition [1] 8.5% [at 38 µM] | Potency [5] | activity change, negative = inhibition [2] 0.349% [at 38 µM] | Potency [4] > 46 µM | Potency [6] > 46 µM | outcome [7] | Potency [21] | Potency [22]

CCCCNC(=O)Nc1ccc(C(O)(C(=O)OCC)C(F)(F)F)cc1 (stereo not given)
inactive: activity change, negative = inhibition [1] -5.83% | activity change, negative = inhibition [2] 30% | outcome [3] | Potency [4] > 20.6 µM
